# Experimental data published in PubChem BioAssay (EPA / NIEHS).
# Results filed as inconclusive are left out. Active and inactive are the calls of the source. The calls were made as follows: active = hit-call score of the fitted dose curve at least 0.9, where 1 is the maximum; inconclusive = response in the unintended direction; inactive = score below 0.9.
# Target: Estrogen-related receptor gamma (Homo sapiens) (UniProt P62508)
# Assay: ATG_ERRg_TRANS: Attagene TRANS-FACTORIAL HepG2 Assay for human Estrogen-Related Receptor gamma (ERRg) (AID 2282977);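 also: hits increase reporter signal over DMSO so potencies reflect activators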
# Conditions: HepG2 Attagene TRANS reporter, ERRg transactivation
# Method in brief: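 Exogenous NR-Gal4 chimera activity measured as reporter transcript induction after 24 h in transiently transfected HepG2 cells. RNA reverse-transcribed, PCR-amplified, 6-FAM-labelled and resolved by capillary electrophoresis; increase over DMSO baseline.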
# Estrogen-related receptor gamma (Homo sapiens), sequence (P62508 whole entry, looked up): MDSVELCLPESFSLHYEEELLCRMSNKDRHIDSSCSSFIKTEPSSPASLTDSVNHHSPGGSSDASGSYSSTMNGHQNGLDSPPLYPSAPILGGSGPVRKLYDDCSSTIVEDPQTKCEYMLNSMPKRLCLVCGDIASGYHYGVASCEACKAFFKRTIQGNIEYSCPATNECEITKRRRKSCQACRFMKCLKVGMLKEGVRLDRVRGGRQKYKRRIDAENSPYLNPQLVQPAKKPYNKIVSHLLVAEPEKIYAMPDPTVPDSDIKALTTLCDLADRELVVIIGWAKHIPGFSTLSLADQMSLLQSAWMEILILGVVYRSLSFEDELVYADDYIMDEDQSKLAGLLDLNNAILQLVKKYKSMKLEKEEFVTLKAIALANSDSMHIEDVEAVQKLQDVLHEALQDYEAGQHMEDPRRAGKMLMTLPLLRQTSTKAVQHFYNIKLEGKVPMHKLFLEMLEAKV
row,SMILES,outcome
1,CCc1nn(C)c(C(=O)NCc2ccc(C(C)(C)C)cc2)c1Cl,inactive
2,C=CCC1=C(C)[C@@H](OC(=O)[C@@H]2[C@@H](C=C(C)C)C2(C)C)CC1=O,inactive
3,CC(C)C1(C)N=C(c2nc3ccccc3cc2C(=O)O)NC1=O (stereo unspecified),inactive
4,CS/C(C)=N/OC(=O)N(C)SN(C)C(=O)O/N=C(\C)SC,inactive
5,CCNc1nc(Cl)nc(NCC)n1,inactive
6,O=C(Nc1ccccc1)Nc1ccnc(Cl)c1,inactive
7,COc1nc(C)nc(NC(=O)NS(=O)(=O)c2ccccc2Cl)n1,inactive
8,C#CCOS(=O)OC1CCCCC1Oc1ccc(C(C)(C)C)cc1 (stereo unspecified),inactive
9,N#Cc1cc(Br)c(O)c(Br)c1,inactive
10,CC1=C(C(=O)Nc2ccccc2)SCCO1,inactive
11,COP(=S)(OC)Oc1nc(Cl)c(Cl)cc1Cl,inactive
